In the OligoGym collection:

Target: KRBA1
Test: pooled miR-30 sensor sort-seq; sequence = guide strand
Details: shRNA
Note: reference of the scale not given here.

Row | Sequence | sensor-assay potency score (higher = more potent)
1 | TTTGTCGGCAGTTTTGATGGGG | 0.519
2 | TTGTCGGCAGTTTTGATGGGGA | -0.192
3 | ATTTGATTGAATCTGAGCCAAG | -1.53
4 | TTCTCCAGCTGAGAAACCGGGC | -0.802
5 | TAGAGGACAGCAGCTGCTGGGA | -1.32
6 | TTCTTCACTGTGTGATCTGTGG | -0.539
7 | TTGTCTGCTGTCCAGTTCCTGG | -1.35
8 | TCTCCAAACAAGAACTCTGGGA | -0.424
9 | TCTGAGACCTAGAGTCTCCTGG | -0.0756
10 | TTCACTGTGTGATCTGTGGGGT | 0.493
11 | TTGGCTGCAACTCTGGGTCTTC | -0.346
12 | TCTTCCATGTCCAAGCTCCAGG | -1.05

Target: KRBA2
Test: as above
Details: shRNA

Row | Sequence | sensor-assay potency score (higher = more potent)
13 | TTGCTGTTGTAACTTTTGCTTT | -1.09
14 | TAACAAGACACTGACCACCTCA | 0.174
15 | TTGAGCTCATGAACAACCTGGT | 0.411
16 | TTTAGCTTCTTTAACTTCCTTT | 0.674
17 | TGTGTCTCTGTAGCAATCCTTT | -1.24
18 | TAAGACAATAACTTCTTTGGTG | 0.507
19 | TTGCTTTCTACTAACTTTGTTA | 0.0117
20 | TATAAGACAATAACTTCTTTGG | -0.185
21 | ATTGAGCTCATGAACAACCTGG | -0.217
22 | TGAACTTGAACTCACCATCGGC | 0.0582
